Values without a mark were called inactive.
Compound: C#CCNC(=O)CCSSCCC(=O)NCCc1ccc(C=O)c(C=O)c1
Assay: lysine labeling ratio R10:1 (500 µM / 50 µM probe), SILAC-ABPP in living cells; higher = lower intrinsic lysine reactivity toward the probe, active = 2 or less
Settings: HeLa; probe concentrations 500 vs 50 µM
Method in brief: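 Measurements came from LC-MS/MS on a TIMS-TOF Pro of mixed SILAC light and heavy HeLa lysates after click to biotin-azide, trypsin digestion, neutravidin capture, DTT release and alkylation. Before lysis, the living cells sat in PBS at room temperature with 50 µM or 500 µM of an alkyne-tagged, disulfide-linked lysine probe, and labels were swapped forward and reverse. R per lysine is the median across both swap directions of the filtered median high-probe/low-probe MS1 peptide ratio. The cap is 20.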

Chain of UniProt P52803 (P52803 whole entry): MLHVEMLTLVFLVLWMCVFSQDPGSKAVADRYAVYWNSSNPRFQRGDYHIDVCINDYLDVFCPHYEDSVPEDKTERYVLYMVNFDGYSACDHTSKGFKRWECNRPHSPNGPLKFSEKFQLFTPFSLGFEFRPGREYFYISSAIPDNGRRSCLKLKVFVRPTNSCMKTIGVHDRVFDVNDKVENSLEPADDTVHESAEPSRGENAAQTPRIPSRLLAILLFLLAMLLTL
Chain of UniProt Q9NRD8 (Q9NRD8 whole entry): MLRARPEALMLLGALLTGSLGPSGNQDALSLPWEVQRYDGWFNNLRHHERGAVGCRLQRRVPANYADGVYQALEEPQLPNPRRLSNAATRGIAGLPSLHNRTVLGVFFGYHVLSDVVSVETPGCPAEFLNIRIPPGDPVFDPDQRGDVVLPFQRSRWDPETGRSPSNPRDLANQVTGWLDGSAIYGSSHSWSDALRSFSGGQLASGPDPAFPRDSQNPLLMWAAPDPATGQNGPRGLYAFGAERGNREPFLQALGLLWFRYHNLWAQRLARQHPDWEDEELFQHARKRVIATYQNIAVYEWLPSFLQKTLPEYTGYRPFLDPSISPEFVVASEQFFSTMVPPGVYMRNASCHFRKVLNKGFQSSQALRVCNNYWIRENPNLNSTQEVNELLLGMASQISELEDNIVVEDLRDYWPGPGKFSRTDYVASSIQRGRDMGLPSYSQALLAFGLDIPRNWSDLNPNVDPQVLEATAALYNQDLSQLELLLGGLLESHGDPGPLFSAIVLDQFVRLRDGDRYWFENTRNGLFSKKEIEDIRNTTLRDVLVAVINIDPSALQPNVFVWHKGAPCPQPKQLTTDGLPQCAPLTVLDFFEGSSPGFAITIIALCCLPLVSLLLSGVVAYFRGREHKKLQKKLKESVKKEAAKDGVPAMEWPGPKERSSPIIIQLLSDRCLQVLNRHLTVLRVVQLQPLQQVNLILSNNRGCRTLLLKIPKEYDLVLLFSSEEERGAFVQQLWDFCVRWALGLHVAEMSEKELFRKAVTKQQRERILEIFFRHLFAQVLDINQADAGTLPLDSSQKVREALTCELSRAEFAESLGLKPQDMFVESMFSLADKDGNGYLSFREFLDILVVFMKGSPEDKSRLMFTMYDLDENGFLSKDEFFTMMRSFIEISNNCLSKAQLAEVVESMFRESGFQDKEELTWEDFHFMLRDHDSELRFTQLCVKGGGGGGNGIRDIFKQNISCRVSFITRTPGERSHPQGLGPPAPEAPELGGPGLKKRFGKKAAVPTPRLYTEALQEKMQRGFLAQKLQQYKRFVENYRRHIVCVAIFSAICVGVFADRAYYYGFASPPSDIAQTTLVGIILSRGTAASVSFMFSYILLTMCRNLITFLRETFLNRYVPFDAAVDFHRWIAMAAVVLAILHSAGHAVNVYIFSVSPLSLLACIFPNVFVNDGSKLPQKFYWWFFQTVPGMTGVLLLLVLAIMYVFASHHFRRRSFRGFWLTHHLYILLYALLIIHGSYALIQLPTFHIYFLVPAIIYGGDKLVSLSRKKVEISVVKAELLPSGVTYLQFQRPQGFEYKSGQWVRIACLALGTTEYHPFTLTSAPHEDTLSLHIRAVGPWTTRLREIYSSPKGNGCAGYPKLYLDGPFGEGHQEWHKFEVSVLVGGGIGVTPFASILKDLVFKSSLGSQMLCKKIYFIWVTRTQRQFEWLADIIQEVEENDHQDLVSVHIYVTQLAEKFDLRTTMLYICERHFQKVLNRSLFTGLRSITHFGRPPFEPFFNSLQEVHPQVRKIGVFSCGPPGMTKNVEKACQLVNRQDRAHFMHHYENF
Chain of UniProt P61769 (P61769 whole entry): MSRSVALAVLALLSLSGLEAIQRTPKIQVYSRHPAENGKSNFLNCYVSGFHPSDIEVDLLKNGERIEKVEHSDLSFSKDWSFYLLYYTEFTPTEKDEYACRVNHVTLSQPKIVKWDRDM
Chain of UniProt Q9ULI3 (Q9ULI3 whole entry): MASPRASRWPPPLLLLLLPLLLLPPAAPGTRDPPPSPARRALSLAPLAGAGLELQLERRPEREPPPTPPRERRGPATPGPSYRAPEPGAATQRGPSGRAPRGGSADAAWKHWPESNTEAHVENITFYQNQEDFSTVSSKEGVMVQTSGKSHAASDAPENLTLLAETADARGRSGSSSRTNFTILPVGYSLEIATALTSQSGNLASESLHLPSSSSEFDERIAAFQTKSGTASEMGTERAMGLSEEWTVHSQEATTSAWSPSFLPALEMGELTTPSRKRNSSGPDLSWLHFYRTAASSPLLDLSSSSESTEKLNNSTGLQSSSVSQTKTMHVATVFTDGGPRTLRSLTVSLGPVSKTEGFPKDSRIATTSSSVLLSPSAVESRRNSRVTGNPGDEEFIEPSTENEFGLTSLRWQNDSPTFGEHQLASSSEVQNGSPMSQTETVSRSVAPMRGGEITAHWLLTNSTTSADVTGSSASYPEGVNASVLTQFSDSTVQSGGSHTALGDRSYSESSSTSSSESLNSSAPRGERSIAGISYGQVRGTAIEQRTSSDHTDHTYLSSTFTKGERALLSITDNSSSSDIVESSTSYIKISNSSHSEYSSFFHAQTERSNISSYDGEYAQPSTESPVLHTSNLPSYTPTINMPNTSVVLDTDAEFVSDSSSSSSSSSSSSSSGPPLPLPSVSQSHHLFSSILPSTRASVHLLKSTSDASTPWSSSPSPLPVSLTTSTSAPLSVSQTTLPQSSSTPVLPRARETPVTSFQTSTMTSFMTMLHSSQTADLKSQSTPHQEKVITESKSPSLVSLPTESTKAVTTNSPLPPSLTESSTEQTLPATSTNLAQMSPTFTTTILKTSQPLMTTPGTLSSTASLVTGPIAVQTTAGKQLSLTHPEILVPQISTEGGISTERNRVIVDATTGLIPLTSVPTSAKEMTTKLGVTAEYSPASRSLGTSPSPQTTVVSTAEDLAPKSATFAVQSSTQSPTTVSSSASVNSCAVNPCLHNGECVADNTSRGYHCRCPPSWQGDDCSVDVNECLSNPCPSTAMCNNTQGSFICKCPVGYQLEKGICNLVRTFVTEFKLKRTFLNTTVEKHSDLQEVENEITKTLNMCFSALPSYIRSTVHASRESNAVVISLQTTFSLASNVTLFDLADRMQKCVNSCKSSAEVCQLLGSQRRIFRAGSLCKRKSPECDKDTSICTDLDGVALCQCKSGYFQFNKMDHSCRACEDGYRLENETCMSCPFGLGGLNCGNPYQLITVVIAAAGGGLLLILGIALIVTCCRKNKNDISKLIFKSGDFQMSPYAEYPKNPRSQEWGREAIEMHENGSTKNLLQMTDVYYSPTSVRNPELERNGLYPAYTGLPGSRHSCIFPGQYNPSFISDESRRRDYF
Chain of UniProt P05783 (P05783 whole entry): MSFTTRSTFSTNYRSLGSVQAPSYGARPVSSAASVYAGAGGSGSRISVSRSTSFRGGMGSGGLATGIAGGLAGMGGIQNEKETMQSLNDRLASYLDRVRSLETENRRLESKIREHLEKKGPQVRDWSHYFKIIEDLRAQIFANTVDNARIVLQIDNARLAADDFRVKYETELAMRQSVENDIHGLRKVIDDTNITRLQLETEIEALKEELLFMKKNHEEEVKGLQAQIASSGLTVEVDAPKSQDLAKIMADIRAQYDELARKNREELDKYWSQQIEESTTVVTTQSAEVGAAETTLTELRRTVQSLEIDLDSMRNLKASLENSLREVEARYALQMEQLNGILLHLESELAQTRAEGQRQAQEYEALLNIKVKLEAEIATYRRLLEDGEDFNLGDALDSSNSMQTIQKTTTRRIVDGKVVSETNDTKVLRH
Chain of UniProt P49257 (P49257 whole entry): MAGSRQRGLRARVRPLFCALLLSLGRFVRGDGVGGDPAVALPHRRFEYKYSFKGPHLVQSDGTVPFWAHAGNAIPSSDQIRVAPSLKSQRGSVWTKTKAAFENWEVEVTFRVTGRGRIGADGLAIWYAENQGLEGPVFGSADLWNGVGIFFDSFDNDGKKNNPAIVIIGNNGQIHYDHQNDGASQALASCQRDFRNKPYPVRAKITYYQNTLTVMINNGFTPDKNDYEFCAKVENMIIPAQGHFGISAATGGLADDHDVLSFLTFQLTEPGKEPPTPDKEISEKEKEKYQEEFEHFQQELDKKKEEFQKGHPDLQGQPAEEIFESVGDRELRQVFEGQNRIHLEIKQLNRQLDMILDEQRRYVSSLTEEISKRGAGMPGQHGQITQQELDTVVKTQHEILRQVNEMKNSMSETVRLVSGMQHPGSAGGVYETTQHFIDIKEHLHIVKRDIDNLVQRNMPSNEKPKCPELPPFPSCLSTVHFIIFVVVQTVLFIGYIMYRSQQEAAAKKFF
Chain of UniProt P00558 (P00558 whole entry): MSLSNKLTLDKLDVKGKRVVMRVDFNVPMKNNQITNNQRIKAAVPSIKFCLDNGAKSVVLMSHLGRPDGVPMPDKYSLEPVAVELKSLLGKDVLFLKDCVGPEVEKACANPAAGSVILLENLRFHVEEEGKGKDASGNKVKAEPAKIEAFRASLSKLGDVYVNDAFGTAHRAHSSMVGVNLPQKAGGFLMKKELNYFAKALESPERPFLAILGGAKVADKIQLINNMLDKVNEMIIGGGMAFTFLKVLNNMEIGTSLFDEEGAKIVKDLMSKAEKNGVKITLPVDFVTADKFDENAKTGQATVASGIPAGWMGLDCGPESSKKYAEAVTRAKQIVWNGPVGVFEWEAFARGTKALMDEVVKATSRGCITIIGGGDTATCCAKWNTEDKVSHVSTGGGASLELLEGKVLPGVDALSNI
Chain of UniProt P08174 (P08174 whole entry): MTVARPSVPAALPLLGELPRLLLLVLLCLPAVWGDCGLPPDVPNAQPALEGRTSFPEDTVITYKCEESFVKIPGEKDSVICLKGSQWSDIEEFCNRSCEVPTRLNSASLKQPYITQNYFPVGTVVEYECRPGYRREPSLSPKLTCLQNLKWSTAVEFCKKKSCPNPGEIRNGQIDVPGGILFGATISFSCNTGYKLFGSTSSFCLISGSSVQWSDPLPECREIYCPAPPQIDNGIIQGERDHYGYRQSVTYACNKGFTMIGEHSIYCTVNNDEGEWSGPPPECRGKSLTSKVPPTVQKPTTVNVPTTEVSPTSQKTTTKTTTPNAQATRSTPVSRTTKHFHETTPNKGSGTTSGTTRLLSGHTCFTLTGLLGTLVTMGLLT

Row | Target | lysine labeling ratio R10:1
1 | UniProt P62269 (lysine site: K54) | 1.41 (active)
2 | DYNC1H1 (lysine site: K3621) (UniProt Q14204) | 3.03
3 | HEG1 (lysine site: K1178) (UniProt Q9ULI3) | 4.55
4 | LRP1 (lysine site: K3910) (UniProt Q07954) | 1.43 (active)
5 | RPS3A (lysine site: K152) (UniProt P61247) | 3.85
6 | KRT18 (lysine site: K417) (UniProt P05783) | 10.9
7 | PDIA3 (lysine site: K129) (UniProt P30101) | 1.94 (active)
8 | UniProt P62913 (lysine site: K67) | 3.62
9 | SPTBN1 (lysine site: K1815) (UniProt Q01082) | 2.56
10 | EGFR (lysine site: K487) (UniProt P00533) | 1.61 (active)
11 | SMC2 (lysine site: K963) (UniProt O95347) | 2.26
12 | B2M (lysine site: K26) (UniProt P61769) | 10.1
13 | APOO (lysine site: K51) (UniProt Q9BUR5) | 0.799 (active)
14 | SLC39A6 (lysine site: K249) (UniProt Q13433) | 3.94
15 | JUP (lysine site: K656) (UniProt P14923) | 0.972 (active)
16 | PGK1 (lysine site: K30) (UniProt P00558) | 2.54
17 | ABCB1 (lysine site: K748) (UniProt P08183) | 1.52 (active)
18 | FSCN1 (lysine site: K220) (UniProt Q16658) | 4.2
19 | CD55 (lysine site: K161) (UniProt P08174) | 0.828 (active)
20 | UniProt P52803 (lysine site: K180) | 6.21

Row | Target | lysine labeling ratio R10:1
21 | EEF1G (lysine site: K437) (UniProt P26641) | 3.73
22 | SEMA3C (lysine site: K616) (UniProt Q99985) | 5.77
23 | SPTAN1 (lysine site: K1288) (UniProt Q13813) | 1.21 (active)
24 | TMEM109 (lysine site: K46) (UniProt Q9BVC6) | 3.23
25 | UniProt Q8WXI7 (lysine site: K13228) | 11.9
26 | GPC1 (lysine site: K358) (UniProt P35052) | 1.32 (active)
27 | UniProt Q86V81 (lysine site: K235) | 2.42
28 | UniProt Q9NRD8 (lysine site: K530) | 6.54
29 | ATAD3B (lysine site: K117) (UniProt Q5T9A4) | 1.26 (active)
30 | HSPD1 (lysine site: K31) (UniProt P10809) | 4.2
31 | ITGA2 (lysine site: K718) (UniProt P17301) | 2.51
32 | FRAS1 (lysine site: K211) (UniProt Q86XX4) | 1.36 (active)
33 | RUVBL2 (lysine site: K279) (UniProt Q9Y230) | 2.65
34 | HNRNPU (lysine site: K186) (UniProt Q00839) | 4.06
35 | UniProt Q15149 (lysine site: K932) | 6.51
36 | RPS3 (lysine site: K108) (UniProt P23396) | 4.95
37 | SUB1 (lysine site: K53) (UniProt P53999) | 9.37
38 | ROBO1 (lysine site: K503) (UniProt Q9Y6N7) | 7.35
39 | SLC3A2 (lysine site: K217) (UniProt P08195) | 7.33
40 | LMAN1 (lysine site: K87) (UniProt P49257) | 3.85
